# What was measured:
# Assay in all cases: DAPPL (digital affinity profiling via proximity ligation, sequencing); 10 mM Tris-HCl pH 7.5, 50 mM NaCl, 1 mM DTT, 4% glycerol, room temperature, 30 min; GST-TFs on glutathione beads, 16-mer random dsDNA library, 0.1% formaldehyde crosslink after washing; high values mean tight binding
# FEV = biological target: T1, FEV (Homo sapiens, UniProt Q99581 1-238); settings: protein: recombinant; tags: N-terminal GST; dsDNA, one strand shown
# T1 sequence: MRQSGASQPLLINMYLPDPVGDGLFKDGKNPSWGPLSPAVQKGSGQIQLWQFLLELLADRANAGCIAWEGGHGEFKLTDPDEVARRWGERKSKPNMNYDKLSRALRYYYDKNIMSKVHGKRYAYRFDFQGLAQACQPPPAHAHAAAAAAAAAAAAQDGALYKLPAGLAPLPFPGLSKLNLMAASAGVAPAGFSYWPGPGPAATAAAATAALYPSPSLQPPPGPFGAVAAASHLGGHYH
# Procedure, shortened: (§1)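 Pools of DNA-barcoded human transcription factors, expressed in yeast as GST fusions on glutathione beads and combined with a tag-only sample, were incubated with 200 nmole of a 16-mer random double-stranded DNA library. Incubation took 30 min at room temperature in Tris/NaCl/DTT/glycerol buffer and was followed by washing, 0.1% formaldehyde crosslinking, proximity ligation (BsaI/T4 ligase, 1 h, 37 °C), PCR amplification and sequencing on an Illumina NextSeq500. Binding signal is the ratio of a hexamer's read frequency for a factor to its frequency for the tag-only sample.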
# ETV5 = ETV5 (Homo sapiens, UniProt P41161 1-510); settings: protein: recombinant; tags: N-terminal GST; dsDNA, one strand shown
# ETV5, sequence (P41161 whole entry): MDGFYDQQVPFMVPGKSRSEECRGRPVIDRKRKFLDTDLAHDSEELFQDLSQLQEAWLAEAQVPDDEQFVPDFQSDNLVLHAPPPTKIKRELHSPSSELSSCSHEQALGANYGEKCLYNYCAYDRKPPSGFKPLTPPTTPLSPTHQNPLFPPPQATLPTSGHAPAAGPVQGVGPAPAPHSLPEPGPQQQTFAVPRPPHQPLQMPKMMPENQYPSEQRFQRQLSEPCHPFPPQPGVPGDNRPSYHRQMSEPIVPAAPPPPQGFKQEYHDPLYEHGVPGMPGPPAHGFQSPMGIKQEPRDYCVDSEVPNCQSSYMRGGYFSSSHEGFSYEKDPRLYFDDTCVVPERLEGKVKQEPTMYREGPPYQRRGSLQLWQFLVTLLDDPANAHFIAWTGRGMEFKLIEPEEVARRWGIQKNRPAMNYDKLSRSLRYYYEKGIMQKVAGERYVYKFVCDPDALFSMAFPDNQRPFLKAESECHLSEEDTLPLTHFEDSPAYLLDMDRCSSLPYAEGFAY
# Procedure, shortened: as §1
# HSF1 = HSF1 (Homo sapiens, UniProt Q00613 1-529); settings: protein: recombinant; tags: N-terminal GST; chain copies: 3; dsDNA, one strand shown
# HSF1, sequence (Q00613 whole entry): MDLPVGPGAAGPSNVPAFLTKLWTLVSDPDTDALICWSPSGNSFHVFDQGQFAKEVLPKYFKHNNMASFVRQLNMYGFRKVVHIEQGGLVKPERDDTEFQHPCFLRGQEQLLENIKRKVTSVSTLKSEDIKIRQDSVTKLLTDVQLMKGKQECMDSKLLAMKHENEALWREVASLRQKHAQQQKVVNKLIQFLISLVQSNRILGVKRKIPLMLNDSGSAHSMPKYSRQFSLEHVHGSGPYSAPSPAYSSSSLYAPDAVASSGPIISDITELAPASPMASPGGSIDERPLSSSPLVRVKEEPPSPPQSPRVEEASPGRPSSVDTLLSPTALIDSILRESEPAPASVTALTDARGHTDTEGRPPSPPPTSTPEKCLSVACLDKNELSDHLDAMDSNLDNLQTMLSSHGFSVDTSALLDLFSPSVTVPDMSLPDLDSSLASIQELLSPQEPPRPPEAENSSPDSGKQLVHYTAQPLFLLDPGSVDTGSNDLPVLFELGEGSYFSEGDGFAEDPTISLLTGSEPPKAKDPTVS
# Procedure, shortened: as §1
# SPIC = biological target: T2, SPIC (Homo sapiens, UniProt Q8N5J4 1-248); settings: protein: recombinant; tags: N-terminal GST; dsDNA, one strand shown
# T2 sequence: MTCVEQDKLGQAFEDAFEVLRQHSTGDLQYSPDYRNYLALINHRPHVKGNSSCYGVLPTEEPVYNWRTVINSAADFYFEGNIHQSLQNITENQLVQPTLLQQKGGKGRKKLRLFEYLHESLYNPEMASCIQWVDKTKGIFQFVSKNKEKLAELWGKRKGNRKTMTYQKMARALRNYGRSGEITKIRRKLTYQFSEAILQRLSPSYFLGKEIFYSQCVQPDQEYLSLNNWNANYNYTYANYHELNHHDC
# Procedure, shortened: as §1
# ELF4 = ELF4 (Homo sapiens, UniProt Q99607 1-663); settings: protein: recombinant; tags: N-terminal GST; dsDNA, one strand shown
# ELF4, sequence (Q99607 whole entry): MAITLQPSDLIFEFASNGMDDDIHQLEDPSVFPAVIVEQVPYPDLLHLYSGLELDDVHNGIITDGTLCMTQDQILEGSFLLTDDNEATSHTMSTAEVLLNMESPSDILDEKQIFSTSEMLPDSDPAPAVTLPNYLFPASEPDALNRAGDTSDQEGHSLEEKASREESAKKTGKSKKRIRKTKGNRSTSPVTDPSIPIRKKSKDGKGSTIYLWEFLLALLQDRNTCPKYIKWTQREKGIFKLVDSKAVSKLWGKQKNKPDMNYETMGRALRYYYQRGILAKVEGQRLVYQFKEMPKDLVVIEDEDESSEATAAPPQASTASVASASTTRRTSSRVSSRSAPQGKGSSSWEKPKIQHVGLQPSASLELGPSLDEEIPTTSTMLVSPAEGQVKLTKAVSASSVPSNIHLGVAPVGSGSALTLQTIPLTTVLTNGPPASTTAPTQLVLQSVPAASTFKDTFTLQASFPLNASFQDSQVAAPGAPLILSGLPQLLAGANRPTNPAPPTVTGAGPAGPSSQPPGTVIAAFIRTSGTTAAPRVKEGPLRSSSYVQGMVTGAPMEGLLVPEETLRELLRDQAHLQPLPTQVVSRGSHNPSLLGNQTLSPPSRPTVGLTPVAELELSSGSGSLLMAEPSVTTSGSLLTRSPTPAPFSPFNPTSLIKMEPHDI
# Procedure, shortened: as §1
# ELK4 = biological target: T3, ELK4 (Homo sapiens, UniProt P28324-2 1-405); settings: protein: recombinant; tags: N-terminal GST; dsDNA, one strand shown
# T3 sequence: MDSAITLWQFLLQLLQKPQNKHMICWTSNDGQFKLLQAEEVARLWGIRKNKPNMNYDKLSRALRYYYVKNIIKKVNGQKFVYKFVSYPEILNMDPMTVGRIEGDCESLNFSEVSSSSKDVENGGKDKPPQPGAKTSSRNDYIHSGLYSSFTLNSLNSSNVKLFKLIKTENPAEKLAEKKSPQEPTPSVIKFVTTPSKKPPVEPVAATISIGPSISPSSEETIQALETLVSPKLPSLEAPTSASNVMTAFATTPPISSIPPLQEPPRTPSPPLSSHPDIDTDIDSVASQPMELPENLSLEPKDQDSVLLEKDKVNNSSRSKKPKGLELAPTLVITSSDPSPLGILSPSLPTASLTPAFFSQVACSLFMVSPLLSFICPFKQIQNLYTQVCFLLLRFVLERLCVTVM
# Procedure, shortened: as §1
# ETV2 = biological target: T4, ETV2 (Homo sapiens, UniProt O00321 1-342); settings: protein: recombinant; tags: N-terminal GST; dsDNA, one strand shown
# T4 sequence: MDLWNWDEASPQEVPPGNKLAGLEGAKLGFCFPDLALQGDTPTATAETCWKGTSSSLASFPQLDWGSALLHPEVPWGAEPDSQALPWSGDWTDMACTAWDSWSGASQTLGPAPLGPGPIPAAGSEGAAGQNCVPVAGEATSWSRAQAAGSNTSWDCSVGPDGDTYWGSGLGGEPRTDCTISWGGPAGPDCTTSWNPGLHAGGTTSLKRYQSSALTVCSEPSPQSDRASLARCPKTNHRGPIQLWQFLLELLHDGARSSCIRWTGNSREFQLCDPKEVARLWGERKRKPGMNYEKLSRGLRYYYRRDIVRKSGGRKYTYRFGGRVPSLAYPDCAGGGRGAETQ
# Procedure, shortened: as §1
# ELF3 = biological target: T5, ELF3 (Homo sapiens, UniProt P78545 1-371); settings: protein: recombinant; tags: N-terminal GST; dsDNA, one strand shown
# T5 sequence: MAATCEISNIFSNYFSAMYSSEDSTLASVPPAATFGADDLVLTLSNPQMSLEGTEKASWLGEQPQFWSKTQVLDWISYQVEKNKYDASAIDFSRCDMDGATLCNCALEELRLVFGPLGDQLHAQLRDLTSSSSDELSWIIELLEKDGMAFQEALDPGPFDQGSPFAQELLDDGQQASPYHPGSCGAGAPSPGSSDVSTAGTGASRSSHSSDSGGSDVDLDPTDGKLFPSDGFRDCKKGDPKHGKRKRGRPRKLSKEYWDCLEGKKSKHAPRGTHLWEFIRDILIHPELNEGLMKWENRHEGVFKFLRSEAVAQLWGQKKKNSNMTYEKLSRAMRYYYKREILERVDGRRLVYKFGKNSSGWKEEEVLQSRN
# Procedure, shortened: as §1
# CRX = CRX (Homo sapiens, UniProt O43186 1-299); settings: protein: recombinant; tags: N-terminal GST; dsDNA, one strand shown
# CRX, sequence (O43186 whole entry): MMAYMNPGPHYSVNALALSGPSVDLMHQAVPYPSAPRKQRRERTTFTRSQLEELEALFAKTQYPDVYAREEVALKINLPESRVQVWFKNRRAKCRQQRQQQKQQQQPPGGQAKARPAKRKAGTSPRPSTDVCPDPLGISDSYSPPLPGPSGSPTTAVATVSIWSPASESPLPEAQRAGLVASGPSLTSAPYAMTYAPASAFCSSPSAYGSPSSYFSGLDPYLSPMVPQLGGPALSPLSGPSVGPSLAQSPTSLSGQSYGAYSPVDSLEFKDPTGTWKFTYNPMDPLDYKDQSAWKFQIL
# Procedure, shortened: as §1
# ETV1 = ETV1 (Homo sapiens, UniProt P50549 1-477); settings: protein: recombinant; tags: N-terminal GST; dsDNA, one strand shown
# ETV1, sequence (P50549 whole entry): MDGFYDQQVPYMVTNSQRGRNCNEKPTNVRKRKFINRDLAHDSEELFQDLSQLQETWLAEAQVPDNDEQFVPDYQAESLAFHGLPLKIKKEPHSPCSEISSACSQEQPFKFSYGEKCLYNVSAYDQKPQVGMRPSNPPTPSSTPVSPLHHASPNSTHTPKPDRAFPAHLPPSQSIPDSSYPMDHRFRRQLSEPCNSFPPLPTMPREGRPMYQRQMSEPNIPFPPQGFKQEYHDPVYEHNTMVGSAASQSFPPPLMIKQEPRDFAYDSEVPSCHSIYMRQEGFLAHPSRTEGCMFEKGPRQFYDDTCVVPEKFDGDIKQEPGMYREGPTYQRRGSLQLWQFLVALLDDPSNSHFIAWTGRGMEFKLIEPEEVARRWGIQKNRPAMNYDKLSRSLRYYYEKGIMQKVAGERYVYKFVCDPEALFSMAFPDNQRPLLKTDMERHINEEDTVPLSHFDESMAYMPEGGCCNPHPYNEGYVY
# Procedure, shortened: as §1
# ERF = biological target: T6, ERF (Homo sapiens, UniProt P50548 1-548); settings: protein: recombinant; tags: N-terminal GST; dsDNA, one strand shown
# T6 sequence: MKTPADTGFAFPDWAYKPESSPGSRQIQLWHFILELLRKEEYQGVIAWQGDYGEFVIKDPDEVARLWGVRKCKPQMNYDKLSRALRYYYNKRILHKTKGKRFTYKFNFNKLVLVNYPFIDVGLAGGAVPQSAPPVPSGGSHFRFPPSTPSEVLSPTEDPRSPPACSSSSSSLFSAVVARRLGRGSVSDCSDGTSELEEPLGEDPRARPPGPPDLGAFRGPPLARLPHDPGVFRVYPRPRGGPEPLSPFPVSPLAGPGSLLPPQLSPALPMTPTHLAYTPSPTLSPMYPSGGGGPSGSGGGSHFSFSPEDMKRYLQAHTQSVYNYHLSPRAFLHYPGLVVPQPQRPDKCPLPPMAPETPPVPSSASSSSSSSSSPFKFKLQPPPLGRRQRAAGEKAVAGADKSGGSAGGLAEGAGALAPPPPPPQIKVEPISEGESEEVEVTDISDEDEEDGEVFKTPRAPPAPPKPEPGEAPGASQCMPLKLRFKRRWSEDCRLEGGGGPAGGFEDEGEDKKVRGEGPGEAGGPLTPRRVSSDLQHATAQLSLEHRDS
# Procedure, shortened: as §1
# ETV3L = biological target: T7, ETV3L (Homo sapiens, UniProt Q6ZN32 1-361); settings: protein: recombinant; tags: N-terminal GST; dsDNA, one strand shown
# T7 sequence: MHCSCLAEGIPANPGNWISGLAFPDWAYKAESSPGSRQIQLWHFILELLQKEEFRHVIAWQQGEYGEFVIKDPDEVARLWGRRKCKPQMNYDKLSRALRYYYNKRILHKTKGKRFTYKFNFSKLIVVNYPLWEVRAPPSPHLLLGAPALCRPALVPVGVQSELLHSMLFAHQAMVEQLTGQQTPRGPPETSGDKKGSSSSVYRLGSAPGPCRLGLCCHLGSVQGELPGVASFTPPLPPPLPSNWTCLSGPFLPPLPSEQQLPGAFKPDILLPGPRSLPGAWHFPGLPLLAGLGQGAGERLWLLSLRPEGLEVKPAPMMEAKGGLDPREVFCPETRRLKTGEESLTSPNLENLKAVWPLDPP
# Procedure, shortened: as §1
# ETS2 = biological target: T8, ETS2 (Homo sapiens, UniProt P15036 1-469); settings: protein: recombinant; tags: N-terminal GST; dsDNA, one strand shown
# T8 sequence: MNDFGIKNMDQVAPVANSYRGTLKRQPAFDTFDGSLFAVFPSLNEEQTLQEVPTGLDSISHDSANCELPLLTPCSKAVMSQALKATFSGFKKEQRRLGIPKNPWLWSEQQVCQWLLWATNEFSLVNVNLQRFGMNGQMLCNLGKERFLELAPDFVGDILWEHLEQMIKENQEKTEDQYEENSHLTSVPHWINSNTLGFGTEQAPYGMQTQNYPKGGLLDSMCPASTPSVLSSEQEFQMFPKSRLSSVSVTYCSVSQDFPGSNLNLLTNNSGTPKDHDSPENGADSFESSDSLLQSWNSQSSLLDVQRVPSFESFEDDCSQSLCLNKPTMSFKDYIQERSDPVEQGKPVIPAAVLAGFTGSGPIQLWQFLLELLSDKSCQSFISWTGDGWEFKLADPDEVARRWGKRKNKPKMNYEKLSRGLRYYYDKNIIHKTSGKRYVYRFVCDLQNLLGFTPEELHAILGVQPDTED
# Procedure, shortened: as §1
# SPDEF = biological target: T9, SPDEF (Homo sapiens, UniProt O95238 1-335); settings: protein: recombinant; tags: N-terminal GST; dsDNA, one strand shown
# T9 sequence: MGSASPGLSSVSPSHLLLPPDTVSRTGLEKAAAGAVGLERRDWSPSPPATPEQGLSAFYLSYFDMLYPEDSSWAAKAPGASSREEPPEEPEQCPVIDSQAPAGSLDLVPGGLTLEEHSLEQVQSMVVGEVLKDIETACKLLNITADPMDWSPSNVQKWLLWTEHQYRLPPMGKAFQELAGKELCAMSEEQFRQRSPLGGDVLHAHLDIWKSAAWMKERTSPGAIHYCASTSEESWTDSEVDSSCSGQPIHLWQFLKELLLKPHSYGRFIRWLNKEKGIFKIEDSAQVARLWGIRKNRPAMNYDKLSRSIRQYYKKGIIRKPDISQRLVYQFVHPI
# Procedure, shortened: as §1
# ETV7 = biological target: T10, ETV7 (Homo sapiens, UniProt Q9Y603 1-341); settings: protein: recombinant; tags: N-terminal GST; dsDNA, one strand shown
# T10 sequence: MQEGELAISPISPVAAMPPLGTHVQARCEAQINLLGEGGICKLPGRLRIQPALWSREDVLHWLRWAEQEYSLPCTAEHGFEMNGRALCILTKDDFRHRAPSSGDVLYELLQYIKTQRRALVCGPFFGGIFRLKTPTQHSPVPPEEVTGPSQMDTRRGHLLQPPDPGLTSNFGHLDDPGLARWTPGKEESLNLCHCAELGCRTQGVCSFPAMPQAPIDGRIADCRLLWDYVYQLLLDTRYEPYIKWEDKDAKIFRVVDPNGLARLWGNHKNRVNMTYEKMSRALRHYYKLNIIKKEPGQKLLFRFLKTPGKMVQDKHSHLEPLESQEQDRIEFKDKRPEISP
# Procedure, shortened: as §1
# ELF5 = biological target: T11, ELF5 (Homo sapiens, UniProt Q9UKW6-2 1-255); settings: protein: recombinant; tags: N-terminal GST; dsDNA, one strand shown
# T11 sequence: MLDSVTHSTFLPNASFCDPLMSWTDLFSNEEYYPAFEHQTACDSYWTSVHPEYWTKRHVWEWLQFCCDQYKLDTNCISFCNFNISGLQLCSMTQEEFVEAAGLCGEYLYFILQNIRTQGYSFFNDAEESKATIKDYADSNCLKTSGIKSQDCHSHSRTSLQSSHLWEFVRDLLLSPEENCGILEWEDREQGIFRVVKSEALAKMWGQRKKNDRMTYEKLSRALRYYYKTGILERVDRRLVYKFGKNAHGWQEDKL
# Procedure, shortened: as §1
# ETV6 = ETV6 (Homo sapiens, UniProt P41212 1-452); settings: protein: recombinant; tags: N-terminal GST; dsDNA, one strand shown
# ETV6, sequence (P41212 whole entry): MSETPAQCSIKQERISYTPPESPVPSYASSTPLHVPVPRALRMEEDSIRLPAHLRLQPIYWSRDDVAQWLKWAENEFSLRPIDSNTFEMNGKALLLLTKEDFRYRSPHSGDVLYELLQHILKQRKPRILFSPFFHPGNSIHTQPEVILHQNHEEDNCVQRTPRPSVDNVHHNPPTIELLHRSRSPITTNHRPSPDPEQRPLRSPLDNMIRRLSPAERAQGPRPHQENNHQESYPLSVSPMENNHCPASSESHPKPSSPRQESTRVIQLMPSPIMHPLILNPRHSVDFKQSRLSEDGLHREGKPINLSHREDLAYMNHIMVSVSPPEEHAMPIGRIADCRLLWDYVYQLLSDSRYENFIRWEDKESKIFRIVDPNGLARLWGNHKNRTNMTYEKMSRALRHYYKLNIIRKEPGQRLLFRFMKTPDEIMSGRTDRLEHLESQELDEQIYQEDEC
# Procedure, shortened: as §1
sequence,measurement,setting,value
CAAATC,binding signal,FEV,"1.16 fold enrichment (6-mer frequency, TF over GST control)"
same,binding signal,ETV5,"1.14 fold enrichment (6-mer frequency, TF over GST control)"
same,binding signal,HSF1,"1.29 fold enrichment (6-mer frequency, TF over GST control)"
same,binding signal,SPIC,"1.17 fold enrichment (6-mer frequency, TF over GST control)"
same,binding signal,ELF4,"1.12 fold enrichment (6-mer frequency, TF over GST control)"
same,binding signal,ELK4,"1.17 fold enrichment (6-mer frequency, TF over GST control)"
same,binding signal,ETV2,"1.1 fold enrichment (6-mer frequency, TF over GST control)"
same,binding signal,ELF3,"1.12 fold enrichment (6-mer frequency, TF over GST control)"
same,binding signal,CRX,"1.69 fold enrichment (6-mer frequency, TF over GST control)"
same,binding signal,ETV1,"1.15 fold enrichment (6-mer frequency, TF over GST control)"
same,binding signal,ERF,"1.12 fold enrichment (6-mer frequency, TF over GST control)"
same,binding signal,ETV3L,"1.1 fold enrichment (6-mer frequency, TF over GST control)"
same,binding signal,ETS2,"1.09 fold enrichment (6-mer frequency, TF over GST control)"
same,binding signal,SPDEF,"1.26 fold enrichment (6-mer frequency, TF over GST control)"
same,binding signal,ETV7,"1.13 fold enrichment (6-mer frequency, TF over GST control)"
same,binding signal,ELF5,"1.08 fold enrichment (6-mer frequency, TF over GST control)"
same,binding signal,ETV6,"1.05 fold enrichment (6-mer frequency, TF over GST control)"

# Source: paper PMC7862700, “An all-to-all approach to the identification of sequence-specific readers for epigenetic DNA modifications on cytosine”
